Measurements: PubChem BioAssay (NCATS)
Several values for one entry are separate records, joined by “and”; a condition that tells them apart may be missing. Equal values may be shown once. Records with an inconclusive call do not appear. Activity calls are given as the source filed them. Unless noted, calls come from the whole dose curve; as a rule, active = well fitted curve in the direction sought with a large enough effect; inconclusive = small, poorly fitted or top-dose-only effect, or another doubt; inactive = no such curve, though single readings can be large; an effect the other way counts as inactive or inconclusive.

Key:
[1] = target: Thyroid hormone receptor beta (Homo sapiens) (UniProt P10828); test: qHTS assay for small molecule antagonists of thyroid hormone receptor beta signaling (AID 588547; active = well fitted inhibition curve with a large enough effect in the signal ratio, with a control signal flat, not every such curve was filed as active; the % refers to the signal ratio;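 note: cells stimulated with 0.4 nM T3 agonist during compound exposure; % is set by controls: 0 for no effect and ±100 for the full control effect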); details: TR-UAS-bla HEK293, beta-lactamase ratio, antagonist mode, 18 h
Procedure, shortened: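 Inhibition of T3-driven (0.4nM final) beta-lactamase reporter activity was measured over 0.59 nM to 92 uM compound after 18 h at 37 C. The cells were GripTite HEK293 TR-UAS-bla in charcoal/dextran-stripped serum, with CCF4 ratio read-out and IC50 from Hill fits.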

[2] = target: Voltage-gated inwardly rectifying potassium channel KCNH2 (Homo sapiens) (UniProt Q12809); test: qHTS Assay for Small Molecule Inhibitors of the Human hERG Channel Activity (AID 588834); details: U2OS BacMam hERG, FluxOR thallium flux fluorescence; series mostly up to 46.1 µM;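 note: top concentration of the series differs between compounds; % is set by controls: 0 for no effect and ±100 for the full control effect; lower thallium flux fluorescence means stronger hERG block; nearly all actives have a fitted effect of over 50% in size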
Procedure, shortened: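 Thallium serves as surrogate for K+ influx through BacMam-delivered hERG in U2OS cells. Compounds are added for about 10 minutes after dye loading; stimulation buffer then starts flux, monitored kinetically on FDSS.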

[3] = target: Luciferin 4-monooxygenase (Photinus pyralis) (UniProt P08659); test: Biochemical firefly luciferase enzyme assay for NPC (AID 624030);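 note: purified P. pyralis luciferase at 10 nM with luciferin and ATP substrate; 0% = DMSO and -100% = full luciferase inhibition by PTC124 control; nearly all actives have a fitted effect of over 70% in size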; details: purified P. pyralis luciferase, luminescence, 5 min; series mostly up to 58.6 µM
Procedure, shortened: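 Direct inhibition of firefly luciferase enzyme (10 nM final, 50 mM Tris Acetate) assessed by luminescence within 5 minutes. Percent activity scaled between DMSO and PTC124 positive control, with concentration-effect curves classified by fit quality and response.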

[4] = S16 Schwann cell viability assay (CellTiter-Glo assay) (AID 624031); details: S16 rat Schwann cells viability, 24 h; series mostly up to 57.5 µM;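 note: cellular ATP luminescence as a viability measure; plate controls were DMSO-treated cells for no effect and cell-free wells for full effect; nearly all actives have a fitted effect of over 70% in size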
Procedure, shortened: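 CellTiter-Glo ATP luminescence counter-screen in untransfected S16 rat Schwann cells, 24h compound exposure at 37 degree Celsius after overnight seeding (500-750 cells/well); response scaled between cell-free wells and DMSO (0% activity), curves classed by r2 and magnitude.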

[5] = S16 Schwann cell PMP22 intronic element firefly luciferase assay (AID 624032); details: S16 rat Schwann cells, PMP22 element FLuc, 24 h; series mostly up to 57.5 µM;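 note: plate controls were DMSO for no effect and PTC124 positive control mean for full effect; nearly all actives have a fitted effect of over 30% in size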
Procedure, shortened: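 Luciferase reporter of PMP22 intronic-element expression in stably transfected S16 rat Schwann cells, read by ONE-Glo luminescence after 24 h compound exposure at 37 C. Activity scaled between DMSO (0%) and positive-control PTC124; concentration-effect curves quality-classified.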

[6] = S16 Schwann cell PMP22 intronic element beta-lactamase assay (AID 624044; calls by dose curve;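 note: 0% = DMSO and -100% = potassium clavulanate positive control; nearly all actives have a fitted effect of over 15% in size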); details: S16 rat Schwann cells, PMP22 element beta-lactamase FRET, 24 h; ratio activity, negative = inhibition: at 38.3 µM (top of the series) unless noted
Procedure, shortened: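 Beta-lactamase reporter under a PMP22 intronic regulatory element in stable S16 rat Schwann cells; 24 h compound exposure. 460 nm blue signal normalized between DMSO (0%) and potassium clavulanate, with 535 nm FRET tracking viability; curves classed by r2 and response.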

Voltage-gated inwardly rectifying potassium channel KCNH2 (Homo sapiens), sequence (Q12809 whole entry, looked up): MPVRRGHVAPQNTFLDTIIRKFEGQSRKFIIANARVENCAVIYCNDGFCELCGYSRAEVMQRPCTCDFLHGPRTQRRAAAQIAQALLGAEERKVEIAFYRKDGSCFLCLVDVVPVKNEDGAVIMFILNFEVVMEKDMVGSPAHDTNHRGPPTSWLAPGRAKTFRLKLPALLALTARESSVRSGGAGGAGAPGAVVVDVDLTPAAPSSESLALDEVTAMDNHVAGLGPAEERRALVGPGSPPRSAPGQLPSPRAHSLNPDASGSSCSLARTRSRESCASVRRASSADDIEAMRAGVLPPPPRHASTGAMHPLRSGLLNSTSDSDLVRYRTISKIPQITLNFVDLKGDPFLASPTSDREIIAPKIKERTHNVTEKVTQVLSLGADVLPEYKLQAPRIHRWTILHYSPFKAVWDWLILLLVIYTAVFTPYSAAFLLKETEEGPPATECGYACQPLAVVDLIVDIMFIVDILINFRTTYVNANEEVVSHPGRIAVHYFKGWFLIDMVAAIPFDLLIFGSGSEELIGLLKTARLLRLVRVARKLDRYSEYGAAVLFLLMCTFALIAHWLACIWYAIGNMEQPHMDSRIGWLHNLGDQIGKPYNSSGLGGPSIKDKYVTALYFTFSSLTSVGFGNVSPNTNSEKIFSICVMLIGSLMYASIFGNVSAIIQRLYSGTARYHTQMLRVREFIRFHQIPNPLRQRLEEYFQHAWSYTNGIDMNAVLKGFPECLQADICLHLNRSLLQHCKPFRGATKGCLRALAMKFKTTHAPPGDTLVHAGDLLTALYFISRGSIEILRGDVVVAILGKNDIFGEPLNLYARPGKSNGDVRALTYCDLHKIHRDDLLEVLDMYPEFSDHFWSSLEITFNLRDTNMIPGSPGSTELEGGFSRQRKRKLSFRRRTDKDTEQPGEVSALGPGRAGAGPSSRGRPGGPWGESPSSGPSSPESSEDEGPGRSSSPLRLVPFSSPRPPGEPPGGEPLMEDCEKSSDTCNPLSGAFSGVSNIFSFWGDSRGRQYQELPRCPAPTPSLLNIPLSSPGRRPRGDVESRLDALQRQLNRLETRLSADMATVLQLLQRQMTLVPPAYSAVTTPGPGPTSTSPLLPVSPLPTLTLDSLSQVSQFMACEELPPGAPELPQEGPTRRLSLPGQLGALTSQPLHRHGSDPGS
Luciferin 4-monooxygenase (Photinus pyralis), sequence (P08659 whole entry, looked up): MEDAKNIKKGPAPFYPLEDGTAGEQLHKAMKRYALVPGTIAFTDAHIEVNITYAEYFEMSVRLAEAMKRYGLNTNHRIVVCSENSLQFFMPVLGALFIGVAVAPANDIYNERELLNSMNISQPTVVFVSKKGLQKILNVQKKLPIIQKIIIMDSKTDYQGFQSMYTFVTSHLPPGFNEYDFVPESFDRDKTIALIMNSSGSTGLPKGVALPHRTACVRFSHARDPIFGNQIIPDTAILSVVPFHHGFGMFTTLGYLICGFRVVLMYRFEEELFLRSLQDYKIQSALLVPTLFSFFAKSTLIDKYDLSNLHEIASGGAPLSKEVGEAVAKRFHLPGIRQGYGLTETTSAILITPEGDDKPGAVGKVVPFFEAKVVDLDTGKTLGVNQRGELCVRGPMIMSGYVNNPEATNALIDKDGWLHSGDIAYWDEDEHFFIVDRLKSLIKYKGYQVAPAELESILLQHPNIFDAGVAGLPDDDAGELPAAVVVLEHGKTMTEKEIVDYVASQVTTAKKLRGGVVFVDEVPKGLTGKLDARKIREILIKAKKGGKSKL
Thyroid hormone receptor beta (Homo sapiens), sequence (P10828 whole entry, looked up): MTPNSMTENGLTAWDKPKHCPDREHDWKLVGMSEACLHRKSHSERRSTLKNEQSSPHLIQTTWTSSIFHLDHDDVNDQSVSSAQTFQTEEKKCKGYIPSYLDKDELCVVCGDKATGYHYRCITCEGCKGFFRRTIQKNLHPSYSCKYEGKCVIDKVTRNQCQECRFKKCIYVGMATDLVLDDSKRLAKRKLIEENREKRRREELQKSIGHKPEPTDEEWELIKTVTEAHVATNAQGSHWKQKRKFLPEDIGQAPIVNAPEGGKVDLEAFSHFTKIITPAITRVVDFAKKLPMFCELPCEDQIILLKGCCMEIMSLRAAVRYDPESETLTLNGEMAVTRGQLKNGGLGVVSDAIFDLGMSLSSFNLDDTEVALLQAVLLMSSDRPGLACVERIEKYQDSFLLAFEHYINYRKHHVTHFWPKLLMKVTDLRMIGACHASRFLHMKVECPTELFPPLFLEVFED

Cc1ncc[nH]1
inactive: activity change % (negative = inhibition) [1] -11.5% | Potency [2] | Potency [3] | Potency [4] | Potency [5] | ratio activity, negative = inhibition [6] -0.768%

[O-][N+](=Nc1ccccc1)c1ccccc1
inactive: activity change % (negative = inhibition) [1] 7.57% | Potency [4] | ratio activity, negative = inhibition [6] 3.38%

CO/N=C(/C(=O)N[C@@H]1C(=O)N2C(C(=O)O)=C(COC(N)=O)CS[C@H]12)c1ccco1
inactive: activity change % (negative = inhibition) [1] -0.0158% | Potency [2] | Potency [3] | Potency [4] | Potency [5] | ratio activity, negative = inhibition [6] 0.236%

OB(O)O
inactive: activity change % (negative = inhibition) [1] 3.84% and -13.5% | Potency [2] | Potency [3] | Potency [4] | Potency [5] | ratio activity, negative = inhibition [6] 0.47%

C[Si](C)(C)O[Si](C)(C)C
inactive: activity change % (negative = inhibition) [1] 22.8% | Potency [3] | Potency [4] | Potency [5] | ratio activity, negative = inhibition [6] -0.118%

Oc1cccc(O)c1O
inactive: activity change % (negative = inhibition) [1] -26.7% | Potency [2] | Potency [3] | Potency [4] | Potency [5] | ratio activity, negative = inhibition [6] -1.18%

OCl
inactive: activity change % (negative = inhibition) [1] -3.27% | Potency [2] | Potency [3] | Potency [4] | Potency [5]

OC[C@H]1O[C@@](CO)(O[C@H]2O[C@H](CO)[C@@H](O)[C@H](O)[C@H]2O)[C@@H](O)[C@@H]1O
inactive: activity change % (negative = inhibition) [1] -5.25% | Potency [2] | Potency [4] | Potency [5] | ratio activity, negative = inhibition [6] 0%

FCOC(C(F)(F)F)C(F)(F)F
inactive: Potency [2] | Potency [3] | Potency [4] | Potency [5]

CCOC(=S)SSC(=S)OCC
inactive: Potency [2] | Potency [3] | Potency [4] | Potency [5]

CNC(=O)[C@H](Cc1c[nH]c2ccccc12)NC(=O)[C@@H](CC(=O)NO)CC(C)C
inactive: Potency [2] | Potency [3] | Potency [4] | Potency [5]

N[C@H](CC(=O)O)C(=O)O
inactive: Potency [2] | Potency [3] | Potency [4] | Potency [5]

CCOC(C)OCC
inactive: Potency [2] | Potency [3] | Potency [4] | Potency [5]

CCOC(=O)c1c[nH]c2cc(OCC(C)C)c(OCC(C)C)cc2c1=O
inactive: Potency [2] | Potency [3] | Potency [4] | Potency [5]

S=C=Nc1ccc(N=C=S)cc1
inactive: Potency [2] | Potency [3] | Potency [4] | Potency [5]

C[C@H]1O[C@@H](O[C@H]2[C@@H](O)C[C@H](O[C@H]3[C@@H](O)C[C@H](O[C@H]4CC[C@@]5(C)[C@H](CC[C@@H]6[C@@H]5C[C@@H](O)[C@]5(C)[C@@H](C7=CC(=O)OC7)CC[C@]65O)C4)O[C@@H]3C)O[C@@H]2C)C[C@H](O)[C@@H]1O
inactive: Potency [2] | Potency [3] | Potency [4] | Potency [5]

OCCOCCOCCO
inactive: Potency [2] | Potency [3] | Potency [4] | Potency [5]

O=S(=O)(O)CCCS(=O)(=O)O
inactive: Potency [2] | Potency [3] | Potency [4] | Potency [5]

CCCc1ccc(C(=O)O)cc1
inactive: Potency [2] | Potency [3] | Potency [4] | Potency [5]

O=C(O)[C@H]1CN(C/C=C/P(=O)(O)O)CCN1
inactive: Potency [2] | Potency [3] | Potency [4] | Potency [5]

CC1(C)S[C@@H]2[C@H](NC(=O)C3(N)CCCCC3)C(=O)N2[C@H]1C(=O)O
inactive: Potency [2] | Potency [3] | Potency [4] | Potency [5]

Nc1nc(=O)n([C@@H]2CS[C@H](CO)O2)cc1F
inactive: Potency [2] | Potency [3] | Potency [4] | Potency [5]

COC(=O)[C@@H](N)CS
inactive: Potency [2] | Potency [3] | Potency [4] | Potency [5]

CC(C)=CCC/C(C)=C/CC/C(C)=C/CC/C=C(\C)CC/C=C(\C)CCC=C(C)C
inactive: Potency [2] | Potency [3] | Potency [4] | Potency [5]

CC(C)(C)CC(C)(C)c1cc(Cc2cc(C(C)(C)CC(C)(C)C)cc(-n3nc4ccccc4n3)c2O)c(O)c(-n2nc3ccccc3n2)c1
inactive: Potency [2] | Potency [3] | Potency [4] | Potency [5]

NCC[C@H](O)C(=O)N[C@@H]1C[C@H](N)[C@@H](O[C@H]2O[C@H](CN)CC[C@H]2N)[C@H](O)[C@H]1O[C@H]1O[C@H](CO)[C@@H](O)[C@H](N)[C@H]1O
inactive: Potency [2] | Potency [3] | Potency [4] | Potency [5]

OCC1(CO)COC(C(Cl)(Cl)Cl)OC1
inactive: Potency [2] | Potency [3] | Potency [4] | Potency [5]

NC(=O)[C@H]1O[C@@H](O)[C@H](O)[C@@H](O)[C@@H]1O
inactive: Potency [2] | Potency [3] | Potency [4] | Potency [5]

c1ccc(-n2cnnn2)cc1
inactive: Potency [2] | Potency [3] | Potency [4] | Potency [5]

CCCC(=O)O
inactive: Potency [2] | Potency [3] | Potency [4] | Potency [5]

CCC(O)c1ccccc1 (configuration not stated)
inactive: Potency [2] | Potency [3] | Potency [4] | Potency [5]

C[C@H](O)CN(C)C
inactive: Potency [2] | Potency [3] | Potency [4] | Potency [5]

O=C(O)CCC/C=C\C[C@@H]1[C@@H](/C=C/[C@@H](O)COc2cccc(Cl)c2)[C@H](O)C[C@@H]1O
inactive: Potency [2] | Potency [3] | Potency [4] | Potency [5]
